Test results: PubChem BioAssay (Tox21)
Where “and” joins values, the source holds several entries; their conditions need not be identical. Identical values can stand only once. Results filed as inconclusive are left out. Calls of active or inactive are those of the source. Unless noted, the call rests on the fitted dose curve; in most records, active means well fitted curve in the direction sought with a large enough effect in the repeat runs; inconclusive means weak or mixed curves; inactive means no such curve, though single readings can be large; an effect the other way counts as inactive or inconclusive.

Experiments:
[1] = qHTS assay to identify aromatase inhibitors - cell viability counter screen (AID 743084);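 further: cells stimulated with testosterone during compound exposure; nearly all actives have a fitted effect of over 55% in size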; further: potency means the concentration at half of the fitted maximal effect
[2] = biological target: Aryl hydrocarbon receptor (Homo sapiens) (UniProt P35869); assay: qHTS assay to identify small molecule that activate the aryl hydrocarbon receptor (AhR) signaling pathway (AID 743085);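 further: HG2L7.5c1 human HepG2 liver cells with stably integrated DRE-driven firefly reporter; series mostly up to about 70 µM; nearly all actives have a fitted effect of over 15% in size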
Method in brief: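 AhR agonist activity is inferred from enhanced light output of a DRE-controlled firefly luciferase reporter in HepG2 cells, measured with ONE-Glo following 24 h treatment at 37C.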

[3] = qHTS assay to identify small molecule that activate the aryl hydrocarbon receptor (AhR) signaling pathway - cell viability counter screen (AID 743086);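 further: HepG2 liver cells carrying the AhR DRE luciferase reporter; series mostly up to about 70 µM; nearly all actives have a fitted effect of over 45% in size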
Method in brief: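 HepG2-AhR-luc (HG2L7.5c1) cells, 4000/well, treated 24 h at 37 C with compound; viability measured as CellTiter-Fluor fluorescence after 30 min in the same wells as the luciferase read.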

[4] = qHTS assay for small molecule activators of the heat shock response signaling pathway - cell viability counter screen (AID 743209); further: nearly all actives have a fitted effect of over 50% in size; further: potency means the concentration at half of the fitted maximal effect
Method in brief: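 Cytotoxicity counter screen run in parallel with the HSE beta-lactamase reporter, using the same wells. HeLa HSE-bla cells received compound for 5 h at 37 C; ATP-based CellTiter-Glo luminescence was measured after 30 min at room temperature.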

[5] = qHTS assay to identify small molecule agonists of the peroxisome proliferator-activated receptor delta (PPARd) signaling pathway - cell viability counter screen (AID 743211); further: nearly all actives have a fitted effect of over 55% in size; further: potency means the concentration at half of the fitted maximal effect
Method in brief: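 qHTS cell viability: PPARd-bla HEK293H; 17 h cpd, 37C; CellTiter-Glo, luminescence at 30 min RT.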

[6] = qHTS assay to identify small molecule antagonists of the peroxisome proliferator-activated receptor delta (PPARd) signaling pathway - cell viability counter screen (AID 743213); further: nearly all actives have a fitted effect of over 50% in size; further: potency means the concentration at half of the fitted maximal effect
Method in brief: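 HEK293H PPARd UAS-bla cells, 5 h pre-incubation, compound + L165041 300 nM final, 17 h 37 C; B/G FRET substrate 2 h RT; then CellTiter-Glo 30 min RT, luminescence.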

[7] = qHTS assay to identify small molecule agonists of the farnesoid-X-receptor (FXR) signaling pathway - cell viability counter screen (AID 743218); further: nearly all actives have a fitted effect of over 45% in size; further: potency means the concentration at half of the fitted maximal effect
Method in brief: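 Cells were seeded, left 5 h at 37 C and 5% CO2, then dosed with compound in DMSO for 16 h. After the beta-lactamase FRET read, CellTiter-Glo was added and luminescence measured 30 min later.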

[8] = qHTS assay to identify small molecule antagonists of the farnesoid-X-receptor (FXR) signaling pathway - cell viability counter screen (AID 743221; active means well fitted cell-killing curve with a large enough effect in the repeat runs, not every such curve was filed as active; further: nearly all actives have a fitted effect of over 50% in size; further: potency means the concentration at half of the fitted maximal effect)
Method in brief: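 After a 5 h settling period, FXR-bla HEK 293T cells receive compound and chenodeoxycholic acid (50 uM final) and incubate 16 h at 37 C; CellTiter-Glo luminescence, read after 30 min at room temperature, reports cell viability.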

[9] = biological target: Peroxisome proliferator-activated receptor gamma (Homo sapiens) (UniProt P37231); assay: qHTS assay to identify small molecule agonists of the peroxisome proliferator-activated receptor gamma (PPARg) signaling pathway (AID 743094; active means well fitted activation curve with a large enough effect in the signal ratio in the repeat runs, not every such curve was filed as active; the % refers to the signal ratio; further: potency means the concentration at half of the fitted maximal effect)
Method in brief: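 Cells from the PPARg UAS-bla HEK293H line are plated and incubated 5 h at 37C. Compounds in DMSO are pinned in and left 17 h at 37C. LiveBLAzer B/G substrate is then added for 1 h at room temperature before fluorescence is measured.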

[10] = biological target: Peroxisome proliferator-activated receptor gamma (Homo sapiens) (UniProt P37231); assay: qHTS assay to identify small molecule antagonists of the peroxisome proliferator-activated receptor gamma (PPARg) signaling pathway (AID 743191; calls by dose curve; further: series mostly up to about 63 µM; nearly all actives have a fitted effect of over 30% in size)
Method in brief: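 GeneBLAzer PPARg UAS-bla HEK293H cells, 5 h post-plating, exposed to compounds 17 h at 37C. LiveBLAzer B/G FRET substrate added for 1 h at room temperature; beta-lactamase reporter read by fluorescence intensity.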

[11] = qHTS assay for small molecule agonists of the antioxidant response element (ARE) signaling pathway (AID 743202; active means well fitted activation curve with a large enough effect in the signal ratio in the repeat runs, not every such curve was filed as active; the % refers to the signal ratio; further: potency means the concentration at half of the fitted maximal effect)
Method in brief: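 HepG2 ARE-bla reporter line, 2,000 cells/well; 5 h preincubation 37 C/5% CO2; compound (DMSO) 16 h 37 C; B/G FRET substrate 2 h RT; fluorescence intensity.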

[12] = qHTS assay for small molecule agonists of the antioxidant response element (ARE) signaling pathway - cell viability counter screen (AID 743203; calls by dose curve; further: nearly all actives have a fitted effect of over 55% in size; further: potency means the concentration at half of the fitted maximal effect)
Method in brief: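 Cytotoxicity was tested in parallel with the ARE reporter screen. ARE-bla HepG2 cells were exposed to compounds for 16 hrs, and viability was taken from CellTiter-Glo luminescence.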

[13] = qHTS assay for small molecule activators of the heat shock response signaling pathway (AID 743210; active means well fitted activation curve with a large enough effect in the signal ratio in the repeat runs, with a control signal flat, not every such curve was filed as active; the % refers to the signal ratio;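 further: HeLa cells with beta-lactamase reporter driven by heat shock elements; series mostly up to about 63 µM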)
Method in brief: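 Beta-lactamase reporter read-out: FRET substrate fluorescence after 2.5 h at RT, following 5 h compound treatment at 37 C of HeLa cells carrying HSE-driven bla reporter; quantitative HTS format.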

[14] = biological target: Peroxisome proliferator-activated receptor delta (Homo sapiens) (UniProt Q03181); assay: qHTS assay to identify small molecule agonists of the peroxisome proliferator-activated receptor delta (PPARd) signaling pathway (AID 743212; calls by dose curve; further: potency means the concentration at half of the fitted maximal effect)
Method in brief: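 Read-out: beta-lactamase FRET fluorescence after 2 h room-temperature incubation with LiveBLAzer B/G substrate. Cells were HEK293H carrying a UAS-bla reporter for PPARd, treated at 37 C with DMSO-dissolved compounds.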

[15] = biological target: Peroxisome proliferator-activated receptor delta (Homo sapiens) (UniProt Q03181); assay: qHTS assay to identify small molecule antagonists of the peroxisome proliferator-activated receptor delta (PPARd) signaling pathway (AID 743215; active means well fitted inhibition curve with a large enough effect in the signal ratio in the repeat runs, not every such curve was filed as active; the % refers to the signal ratio;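 further: cells stimulated with agonist L165041 at 300 nM final during compound exposure; series mostly up to about 62 µM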)
Method in brief: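 Cells: HEK293H with a UAS-driven beta-lactamase reporter responsive to PPARd. Compounds were co-added with L165041 (300 nM, final) and incubated 17 h at 37 C before a 2 h room-temperature FRET substrate step and fluorescence reading.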

[16] = biological target: Bile acid receptor (Homo sapiens) (UniProt Q96RI1); assay: qHTS assay to identify small molecule antagonists of the farnesoid-X-receptor (FXR) signaling pathway (AID 743217; active means well fitted inhibition curve with a large enough effect in the signal ratio in the repeat runs, not every such curve was filed as active; the % refers to the signal ratio; further: potency means the concentration at half of the fitted maximal effect)
Method in brief: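 Cells carrying a UAS-driven beta-lactamase reporter (GeneBLAzer FXR-UAS-bla HEK 293T) were plated and rested 5 h at 37 °C. Compounds in DMSO were added alongside chenodeoxycholic acid agonist at 50 uM final and left 16 h at 37 °C before FRET substrate readout.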

[17] = biological target: Bile acid receptor (Homo sapiens) (UniProt Q96RI1); assay: qHTS assay to identify small molecule agonists of the farnesoid-X-receptor (FXR) signaling pathway (AID 743220; active means well fitted activation curve with a large enough effect in the signal ratio in the repeat runs, not every such curve was filed as active; the % refers to the signal ratio)
Method in brief: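 FXR-UAS-bla HEK 293T cells carrying a UAS-driven beta-lactamase reporter were plated for 5 h at 37C/5% CO2, then exposed to DMSO-dissolved Tox21 10K compounds for 16 h at 37C. A LiveBLAzer B/G FRET substrate was loaded for 2 h at room temperature before fluorescence reading.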

[18] = biological target: Vitamin D3 receptor (Homo sapiens) (UniProt P11473); assay: qHTS assay to identify small molecule agonists of the vitamin D receptor (VDR) signaling pathway (AID 743222; calls by dose curve)
Method in brief: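 Cells carrying a VDR-driven beta-lactamase reporter are seeded at 2,000 per well and rested 4 h. Compounds in DMSO are added for 16 h at 37C, and FRET substrate fluorescence is measured after 2 h at room temperature.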

[19] = biological target: Vitamin D3 receptor (Homo sapiens) (UniProt P11473); assay: qHTS assay to identify small molecule antagonists of the vitamin D receptor (VDR) signaling pathway (AID 743223; active means well fitted inhibition curve with a large enough effect in the signal ratio in the repeat runs, not every such curve was filed as active; the % refers to the signal ratio)
Method in brief: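 Reporter line VDR-bla; stimulus 1alpha,25-(OH)2 vitamin D3, 3 nM final; compound co-addition, 16 h 37C/5% CO2; LiveBLAzer B/G substrate 2 h RT; fluorescence intensity.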

[20] = qHTS assay to identify small molecule antagonists of the peroxisome proliferator-activated receptor gamma (PPARg) signaling pathway - cell viability counter screen (AID 743194); further: nearly all actives have a fitted effect of over 55% in size
Method in brief: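 Cytotoxicity counter screen in PPARg-bla HEK293H cells, same wells as reporter assay. Compounds plus 50 nM rosiglitazone (final) for 17 h at 37 C, then viability read by CellTiter-Glo luminescence.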
On the % scale 0 is the no-effect control and ±100 the full control effect.

Chain of Vitamin D3 receptor (Homo sapiens) (P11473 whole entry, looked up): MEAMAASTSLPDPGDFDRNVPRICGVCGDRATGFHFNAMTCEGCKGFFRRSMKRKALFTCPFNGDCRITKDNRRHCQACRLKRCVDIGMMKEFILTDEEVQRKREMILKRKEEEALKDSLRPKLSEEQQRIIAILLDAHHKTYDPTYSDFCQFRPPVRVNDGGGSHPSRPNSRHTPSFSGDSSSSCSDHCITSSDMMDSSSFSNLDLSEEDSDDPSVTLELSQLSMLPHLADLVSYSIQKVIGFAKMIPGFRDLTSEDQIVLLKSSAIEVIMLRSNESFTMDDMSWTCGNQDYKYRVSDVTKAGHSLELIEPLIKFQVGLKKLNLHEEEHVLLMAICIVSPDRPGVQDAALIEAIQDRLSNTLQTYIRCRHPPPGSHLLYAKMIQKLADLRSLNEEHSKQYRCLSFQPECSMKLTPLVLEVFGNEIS
Chain of Bile acid receptor (Homo sapiens) (Q96RI1 whole entry, looked up): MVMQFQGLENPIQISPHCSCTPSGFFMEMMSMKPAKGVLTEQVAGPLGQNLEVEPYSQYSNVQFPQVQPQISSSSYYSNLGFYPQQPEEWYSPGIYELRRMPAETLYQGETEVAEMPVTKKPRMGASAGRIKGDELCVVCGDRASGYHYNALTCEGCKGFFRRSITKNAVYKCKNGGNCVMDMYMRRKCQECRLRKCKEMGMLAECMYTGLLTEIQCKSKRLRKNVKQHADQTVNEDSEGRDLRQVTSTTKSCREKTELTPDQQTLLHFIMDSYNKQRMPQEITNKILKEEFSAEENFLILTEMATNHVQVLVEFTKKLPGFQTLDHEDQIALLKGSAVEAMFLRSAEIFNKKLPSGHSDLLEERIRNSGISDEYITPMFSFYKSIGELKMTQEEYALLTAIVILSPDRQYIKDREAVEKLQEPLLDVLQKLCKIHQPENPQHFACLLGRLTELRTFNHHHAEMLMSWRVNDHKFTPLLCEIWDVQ
Chain of Peroxisome proliferator-activated receptor delta (Homo sapiens) (Q03181 whole entry, looked up): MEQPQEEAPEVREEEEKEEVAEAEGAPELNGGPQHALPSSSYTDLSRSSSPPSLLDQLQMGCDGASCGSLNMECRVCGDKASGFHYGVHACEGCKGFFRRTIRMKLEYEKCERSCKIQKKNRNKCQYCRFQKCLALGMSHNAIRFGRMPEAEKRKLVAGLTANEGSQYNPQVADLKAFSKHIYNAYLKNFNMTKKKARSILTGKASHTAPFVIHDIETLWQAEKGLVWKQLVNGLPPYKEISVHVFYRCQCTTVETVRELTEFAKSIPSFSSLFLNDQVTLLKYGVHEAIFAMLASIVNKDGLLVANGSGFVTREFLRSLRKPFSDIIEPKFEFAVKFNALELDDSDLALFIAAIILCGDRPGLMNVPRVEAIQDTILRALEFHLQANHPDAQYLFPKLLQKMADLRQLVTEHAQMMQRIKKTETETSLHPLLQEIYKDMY
Chain of Peroxisome proliferator-activated receptor gamma (Homo sapiens) (P37231 whole entry, looked up): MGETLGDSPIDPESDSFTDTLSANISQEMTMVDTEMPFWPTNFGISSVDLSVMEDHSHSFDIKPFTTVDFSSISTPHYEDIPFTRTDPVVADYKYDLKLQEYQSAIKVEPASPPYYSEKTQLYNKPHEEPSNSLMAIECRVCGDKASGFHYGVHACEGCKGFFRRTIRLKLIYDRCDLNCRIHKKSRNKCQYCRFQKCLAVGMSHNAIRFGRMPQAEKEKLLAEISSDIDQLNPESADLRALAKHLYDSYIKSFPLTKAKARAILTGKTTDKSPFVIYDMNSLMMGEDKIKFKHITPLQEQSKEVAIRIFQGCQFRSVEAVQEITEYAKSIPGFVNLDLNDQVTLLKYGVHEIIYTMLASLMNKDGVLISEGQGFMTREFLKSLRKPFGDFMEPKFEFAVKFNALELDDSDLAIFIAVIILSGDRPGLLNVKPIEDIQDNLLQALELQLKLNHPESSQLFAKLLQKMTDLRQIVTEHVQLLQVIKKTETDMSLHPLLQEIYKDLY
Chain of Aryl hydrocarbon receptor (Homo sapiens) (P35869 whole entry, looked up): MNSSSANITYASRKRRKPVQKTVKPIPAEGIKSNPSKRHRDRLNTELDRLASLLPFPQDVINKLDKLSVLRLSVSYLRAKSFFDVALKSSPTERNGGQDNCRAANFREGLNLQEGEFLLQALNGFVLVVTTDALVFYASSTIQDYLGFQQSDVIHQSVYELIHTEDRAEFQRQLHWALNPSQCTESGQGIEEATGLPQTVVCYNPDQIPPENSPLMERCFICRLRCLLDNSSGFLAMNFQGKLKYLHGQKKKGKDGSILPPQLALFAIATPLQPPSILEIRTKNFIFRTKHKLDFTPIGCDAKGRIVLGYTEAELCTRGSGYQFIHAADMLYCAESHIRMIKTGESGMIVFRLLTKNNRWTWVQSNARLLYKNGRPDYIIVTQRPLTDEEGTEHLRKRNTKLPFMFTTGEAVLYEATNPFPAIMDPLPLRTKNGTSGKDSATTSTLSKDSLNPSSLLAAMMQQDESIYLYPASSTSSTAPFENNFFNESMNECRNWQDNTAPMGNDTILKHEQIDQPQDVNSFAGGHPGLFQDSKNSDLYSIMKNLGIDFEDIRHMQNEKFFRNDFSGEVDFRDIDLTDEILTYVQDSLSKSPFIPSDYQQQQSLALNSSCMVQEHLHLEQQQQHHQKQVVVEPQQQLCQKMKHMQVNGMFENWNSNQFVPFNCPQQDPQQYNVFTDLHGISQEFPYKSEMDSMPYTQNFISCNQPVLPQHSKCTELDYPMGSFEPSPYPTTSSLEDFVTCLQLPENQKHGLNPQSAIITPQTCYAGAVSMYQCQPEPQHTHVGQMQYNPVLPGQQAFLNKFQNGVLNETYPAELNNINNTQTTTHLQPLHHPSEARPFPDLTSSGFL

CCCCc1ncc(/C=C(\Cc2cccs2)C(=O)O)n1Cc1ccc(C(=O)O)cc1
inactive: Potency [1] | Potency [2] | Potency [3] | Potency [4] | Potency [5] | Potency [6] | Potency [7] | Potency [8]

CC1OC(=O)C(C)OC1=O (stereo not given)
inactive: Potency [1] | Potency [2] | Potency [9] | Potency [10] | Potency [11] | Potency [12] | Potency [4] | Potency [13] | Potency [5] | Potency [14] | Potency [6] | Potency [15] | Potency [16] | Potency [7] | Potency [17] | Potency [18] | outcome [19]

CN(C)CCN(Cc1ccc(Cl)cc1)c1ccccn1
inactive: Potency [1] | Potency [2] | Potency [9] | Potency [20] | Potency [11] | Potency [12] | Potency [4] | Potency [13] | Potency [14] | Potency [15] | Potency [16] | Potency [17] | Potency [8] | Potency [18] | outcome [19]

CCCCCCCC/C=C\CCCCCCCC(=O)OCC
inactive: Potency [1] | Potency [2] | Potency [9] | Potency [10] | Potency [12] | Potency [4] | Potency [13] | Potency [5] | Potency [14] | Potency [7] | Potency [8] | Potency [18] | outcome [19]

CCN(CC)CCNC(=O)c1cc(Br)c(N)cc1OC
inactive: Potency [1] | Potency [3] | Potency [9] | Potency [10] | Potency [20] | Potency [12] | Potency [4] | Potency [13] | Potency [14] | Potency [7] | Potency [18] | outcome [19]

CCCNCC(O)COc1ccccc1C(=O)CCc1ccccc1 (stereo not given)
inactive: Potency [1] | Potency [2] | Potency [20] | Potency [12] | Potency [4] | Potency [13] | Potency [8] | Potency [18]

CNCCCCOc1ccccc1Cc1ccccc1
inactive: Potency [1] | Potency [2] | Potency [9] | Potency [20] | Potency [4] | Potency [13] | Potency [17] | Potency [18]
active: Potency [12] 29.8 µM | Potency [5] 26.6 µM | Potency [6] 13.3 µM

C[Si](C)(CCCN)O[Si](C)(C)CCCN
inactive: Potency [1] | Potency [3] | Potency [9] | Potency [20] | Potency [12] | Potency [4] | Potency [13] | Potency [5] | Potency [14] | Potency [6] | Potency [15] | outcome [19]

CCCCC(=O)OCC(=O)[C@H]1[C@H](C)C[C@H]2[C@@H]3C[C@H](F)C4=CC(=O)C=C[C@]4(C)[C@@]3(F)[C@@H](O)C[C@@]21C
inactive: Potency [1] | Potency [2] | Potency [9] | Potency [20] | Potency [11] | Potency [12] | Potency [4] | Potency [5] | Potency [6] | Potency [7] | Potency [8] | Potency [18] | outcome [19]

N=c1ccn2c(n1)O[C@H]1[C@H](O)[C@@H](CO)O[C@H]12
inactive: Potency [1] | Potency [2] | Potency [9] | Potency [20] | Potency [12] | Potency [4] | Potency [13] | Potency [5] | Potency [6] | Potency [7] | Potency [8] | Potency [18]

O=P(O)(OCc1ccccc1)OCc1ccccc1
inactive: Potency [1] | Potency [2] | Potency [9] | Potency [20] | Potency [12] | Potency [4] | Potency [13] | Potency [6] | Potency [7] | Potency [17] | Potency [8] | Potency [18]

CCc1c(C(=O)NN2CCCCC2)nn(-c2ccc(Cl)cc2Cl)c1-c1ccc(Br)cc1
inactive: Potency [1] | Potency [2] | Potency [4]
active: Potency [7] 24.5 µM | Potency [8] 24.5 µM

CCCCCCCC#N
inactive: Potency [1] | Potency [3] | Potency [9] | Potency [10] | Potency [20] | Potency [11] | Potency [12] | Potency [5] | Potency [14] | Potency [7] | Potency [8] | outcome [19]

S=C([S-])NCCNC(=S)[S-].[Mn+2]
active: Potency [11] 6.86 µM
inactive: Potency [1] | Potency [2] | Potency [9] | Potency [10] | Potency [12] | Potency [4] | Potency [6] | Potency [8] | Potency [18]

Brc1c2ccccc2c(Br)c2ccccc12
active: Potency [9] 1.98 µM | Potency [14] 1.98 µM
inactive: activity change, negative = cytotoxicity [1] 12.2% [at 8.47 µM] | viability change, negative = cytotoxic [3] -2.96% [at 8.47 µM] | activity change, negative = cytotoxicity [20] 7.41% [at 5.95 µM] | viability change, negative = cytotoxic [12] 3.8% [at 8.36 µM] | activity change, negative = cytotoxicity [4] 2.9% [at 5.95 µM] | activity change, negative = cytotoxicity [5] 11.2% [at 5.95 µM] | viability change, negative = cytotoxic [6] -15% [at 6.26 µM] | ratio activity, negative = inhibition [15] -10.9% [at 6.26 µM] | activity change, negative = inhibition [16] 14.8% [at 5.95 µM] | activity change, negative = cytotoxicity [8] -3.74% [at 5.95 µM]

Nc1ncn([C@H]2C[C@H](O)[C@@H](CO)O2)c(=O)n1
inactive: Potency [1] | Potency [2] | Potency [9] | Potency [20] | Potency [11] | Potency [12] | Potency [4] | Potency [5] | Potency [6] | Potency [7] | Potency [17] | Potency [8] | Potency [18] | outcome [19]
active: Potency [16] 10.6 µM

Cc1oc(-c2ccccc2)nc1CCOc1cccc2c1ccn2CCC(=O)O
active: Potency [1] 27.3 µM | Potency [9] 0.0174 µM | Potency [14] 8.71 µM
inactive: Potency [2] | Potency [20] | Potency [12] | Potency [4] | Potency [13] | Potency [5] | Potency [6] | Potency [15] | Potency [8] | Potency [18]

CCCCCC[C@@H](O)C/C=C\CCCCCCCC(=O)OC
inactive: Potency [1] | Potency [3] | Potency [9] | Potency [20] | Potency [11] | Potency [12] | Potency [4] | Potency [13] | Potency [5] | Potency [6] | Potency [7] | Potency [8] | Potency [18]

C=CC(=O)OCCOCCOCCOCCOC(=O)C=C
active: Potency [1] 13.8 µM and 19.2 µM | Potency [4] 34.8 µM
inactive: Potency [2] | Potency [12] | Potency [6] | Potency [8]

CC1=CC[C@H](C(C)C)C=C1
active: Potency [11] 54.5 µM | Potency [8] 49 µM
inactive: Potency [1] | Potency [2] | Potency [9] | Potency [20] | Potency [12] | Potency [4] | Potency [13] | Potency [6] | Potency [7]
